± gives the standard deviation of the averaged measurements.
biological target: MurC (UniProt C4ZRI6); test: relative enzymatic activity vs untreated control (fraction); higher = less inhibition; details: 100 µM; incubation time: 2 h at 37 C
Procedure: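 In vitro enzymatic inhibition assays (ProFoldin kits) for 12 purified essential E. coli enzymes or complexes, each treated with 218 active antibacterial compounds at 100 µM for 2 h at 37°C. Read-outs were fluorescence or absorbance (phosphate detection, dye binding), converted to activity via standard curves and expressed relative to untreated DMSO controls.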

Chain of MurC (C4ZRI6 whole entry, looked up): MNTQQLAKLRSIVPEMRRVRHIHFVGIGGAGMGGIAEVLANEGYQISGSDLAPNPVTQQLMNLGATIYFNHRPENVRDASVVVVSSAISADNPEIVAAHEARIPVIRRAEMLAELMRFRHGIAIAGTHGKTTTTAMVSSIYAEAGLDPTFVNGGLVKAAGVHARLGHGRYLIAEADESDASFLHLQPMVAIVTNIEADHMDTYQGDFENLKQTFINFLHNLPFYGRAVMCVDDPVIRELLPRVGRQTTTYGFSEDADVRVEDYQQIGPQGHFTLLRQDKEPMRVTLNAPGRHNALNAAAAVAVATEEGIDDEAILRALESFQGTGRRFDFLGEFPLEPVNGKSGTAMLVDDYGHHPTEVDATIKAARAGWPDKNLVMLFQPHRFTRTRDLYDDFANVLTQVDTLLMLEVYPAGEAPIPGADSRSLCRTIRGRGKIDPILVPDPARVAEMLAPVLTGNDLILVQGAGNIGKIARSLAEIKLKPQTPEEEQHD

Compound | relative enzymatic activity
CC(C)(O/N=C(\C(=O)N[C@@H]1C(=O)N2C(C(=O)O)=C(C[n+]3ccccc3)CS[C@H]12)c1csc(N)n1)C(=O)O | 1.02 ± 0.022
CO/N=C1\CN(c2nc3c(cc2F)c(=O)c(C(=O)O)cn3C2CC2)C[C@@H]1CN | 0.717 ± 0.047
O=C([O-])C1=C(CSc2nnnn2CS(=O)(=O)[O-])CSC2C(NC(=O)C(O)c3ccccc3)C(=O)N12.[Na+].[Na+] (stereo not given) | 1.25 ± 0.052
Cc1c(N)nc([C@H](CC(N)=O)NC[C@H](N)C(N)=O)nc1C(=O)N[C@H](C(=O)N[C@H](C)[C@@H](O)[C@H](C)C(=O)N[C@H](C(=O)NCCc1nc(-c2nc(C(=O)NCCCNCCCCN)cs2)cs1)[C@@H](C)O)[C@@H](O[C@@H]1O[C@@H](CO)[C@@H](O)[C@H](O)[C@@H]1O[C@@H]1O[C@H](CO)[C@@H](O)[C@H](OC(N)=O)[C@@H]1O)c1c[nH]cn1 | 1.006 ± 0.0098
CCOC(=O)OC(C)OC(=O)C1N2C(=O)C(NC(=O)C(N)c3ccccc3)C2SC1(C)C.Cl (stereo not given) | 1.01 ± 0.035
CON=C(C(=O)NC1C(=O)N2C(C(=O)O)=C(C[N+]3(C)CCCC3)CSC12)c1csc(N)n1.[Cl-] (stereo not given) | 0.984 ± 0.032
C=CC1=C(C(=O)O)N2C(=O)[C@@H](NC(=O)/C(=N\OCC(=O)O)c3csc(N)n3)[C@H]2SC1 | 1.12 ± 0.017
CN[C@@H]1[C@H](O[C@H]2[C@H](O[C@@H]3[C@@H](O)[C@H](O)[C@@H](NC(=N)N)[C@H](O)[C@H]3NC(=N)N)O[C@@H](C)[C@]2(O)CO)O[C@@H](CO)[C@H](O)[C@H]1O.CN[C@@H]1[C@H](O[C@H]2[C@H](O[C@@H]3[C@@H](O)[C@H](O)[C@@H](NC(=N)N)[C@H](O)[C@H]3NC(=N)N)O[C@@H](C)[C@]2(O)CO)O[C@@H](CO)[C@H](O)[C@H]1O | 0.963 ± 0.063
CCC=C(C(=O)NC1C(=O)N2C(C(=O)OCOC(=O)C(C)(C)C)=C(COC(N)=O)CSC12)c1csc(N)n1.Cl (stereo not given) | 0.843 ± 0.14
CCCCCCCCCCCCC[N+](C)(C)Cc1ccccc1.O.[Cl-] | 0.556 ± 0.086
Cc1cc(O)c(C(=O)NC(C(=O)NC2C(=O)N3C(C(=O)O)=C(CSc4nnnn4C)CSC23)c2ccc(O)cc2)cn1 (stereo not given) | 0.971 ± 0.12
CC[C@@H]1OC(=O)[C@H](C)[C@@H](O[C@H]2C[C@@](C)(OC)[C@@H](O)[C@H](C)O2)[C@H](C)[C@@H](O[C@@H]2O[C@H](C)C[C@H](N(C)C)[C@H]2O)[C@](C)(O)C[C@@H](C)/C(=N\OCOCCOC)[C@H](C)[C@@H](O)[C@]1(C)O | 0.962 ± 0.064
CCN1CCN(C(=O)NC(C(=O)NC2C(=O)N3C(C(=O)O)=C(CSc4nnnn4C)CSC23)c2ccc(O)cc2)C(=O)C1=O (stereo not given) | 0.942 ± 0.1
COC1C=COC2(C)Oc3c(C)c(O)c4c(O)c(c(C=NN5CCN(C6CCCC6)CC5)c(O)c4c3C2=O)NC(=O)C(C)=CC=CC(C)C(O)C(C)C(O)C(C)C(OC(C)=O)C1C (stereo not given) | 0.182 ± 0.016
CC(NCCCc1cccc(C(F)(F)F)c1)c1cccc2ccccc12.Cl (stereo not given) | 0.985 ± 0.092
CN1CCN(c2cc3c(cc2F)c(=O)c(C(=O)O)cn3-c2ccc(F)cc2)CC1.Cl | 0.9809 ± 0.0032
O=c1[nH]cc(F)c(=O)[nH]1 | 0.97 ± 0.074
CN(C)C1C(O)=C(C(N)=O)C(=O)C2(O)C(O)=C3C(=O)c4c(O)cccc4C(C)(O)C3C(O)C12.Cl (stereo not given) | 1.09 ± 0.081
CC(C)CCCC(=O)N[C@@H](CCNCS(=O)(=O)O)C(=O)N[C@H](C(=O)N[C@@H](CCNCS(=O)(=O)O)C(=O)N[C@H]1CCNC(=O)[C@H]([C@@H](C)O)NC(=O)[C@H](CCNCS(=O)(=O)O)NC(=O)[C@H](CCNCS(=O)(=O)O)NC(=O)[C@H](CC(C)C)NC(=O)[C@H](CC(C)C)NC(=O)[C@H](CCNCS(=O)(=O)O)NC1=O)[C@@H](C)O | 1.16 ± 0.21
N[C@H]1CCN(c2nc3c(cc2F)c(=O)c(C(=O)O)cn3-c2ccc(F)cc2F)C1 | 0.934 ± 0.034

Compound | relative enzymatic activity
CN(C)C1C(O)=C(C(N)=O)C(=O)C2(O)C(O)=C3C(=O)c4c(O)ccc(Cl)c4C(O)C3CC12.Cl (stereo not given) | 1.021 ± 0.0019
CON=C(C(=O)NC1C(=O)N2C(C(=O)[O-])=C(CSc3nc(=O)c([O-])nn3C)CSC12)c1csc(N)n1.O.O.O.[Na+].[Na+] (stereo not given) | 1.041 ± 0.0071
CNC1C(O)C(NC)C2OC3(O)C(=O)CC(C)OC3OC2C1O.Cl.Cl (stereo not given) | 0.914 ± 0.024
CN1CCN(c2c(F)cc3c(=O)c(C(=O)O)cn(CCF)c3c2F)CC1 | 1.02 ± 0.011
COC1(NC(=O)C(C(=O)[O-])c2ccc(O)cc2)C(=O)N2C(C(=O)[O-])=C(CSc3nnnn3C)COC21.[Na+].[Na+] (stereo not given) | 1.03 ± 0.046
COC1C=COC2(C)Oc3c(C)c(O)c4c(O)c(c5c(nc6cc(C)ccn65)c4c3C2=O)NC(=O)C(C)=CC=CC(C)C(O)C(C)C(O)C(C)C(OC(C)=O)C1C (stereo not given) | 0.715 ± 0.08
COc1ccc2c(c1OC)C(=O)OC2C1c2c(cc3c(c2OC)OCO3)CCN1C.Cl (stereo not given) | 1.45 ± 0.16
CN(C)CCC=C1c2ccccc2COc2ccc(CC(=O)O)cc21.Cl | 0.905 ± 0.018
CO/N=C(\C(=O)N[C@@H]1C(=O)N2C(C(=O)O)=C(CSC(=O)c3ccco3)CS[C@H]12)c1csc(N)n1 | 0.977 ± 0.095
CC(=O)On1cc(F)c(=O)[nH]c1=O | 1.07 ± 0.079
CCn1cc(C(=O)O)c(=O)c2cc(F)c(N3CCN(C)CC3)cc21.CS(=O)(=O)O | 1.02 ± 0.013
CNC1C(OC2C(OC3C(O)C(O)C(NC(=N)N)C(O)C3NC(=N)N)OC(C)C2(O)CO)OC(CO)C(O)C1O.O=S(=O)(O)O (stereo not given) | 1.1 ± 0.059
C[C@H]1COc2c(C3(N)CC3)c(F)cc3c(=O)c(C(=O)O)cn1c23 | 1.01 ± 0.03
Oc1ccc(Cl)c2cccnc12 | 1.16 ± 0.16
CN(C)[C@@H]1C(=O)[C@@H](C(N)=O)C(=O)[C@@]2(O)C(=O)[C@H]3C(=O)c4c(O)ccc(Cl)c4[C@@H](O)[C@H]3C[C@@H]12 | 1.009 ± 0.01
Nc1c2ccccc2nc2ccccc12 | 0.998 ± 0.044
NCc1ccccc1CC(=O)NC1C(=O)N2C(C(=O)O)=C(CSc3nnnn3CC(=O)O)CSC12 (stereo not given) | 1.05 ± 0.17
CO/N=C(\C(=O)N[C@@H]1C(=O)N2C(C(=O)O)=C(C[N+]3(C)CCCC3)CS[C@H]12)c1csc(N)n1 | 0.8921 ± 0.007
CO[C@@]12[C@@H]3N[C@@H]3CN1C1=C(C(=O)C(N)=C(C)C1=O)[C@@H]2COC(N)=O | 1.08 ± 0.11
N[C@@H](C(=O)N[C@@H]1C(=O)N2C(C(=O)O)=C(Cl)CC[C@H]12)c1ccccc1 | 0.967 ± 0.054
